# Reference: PubChem BioAssay AID686978 (National Center for Advancing Translational Sciences (NCATS), 2013)
# In all, about 420,000 compounds went through this assay and about 64,000 (15%) were called active. About 27% were inconclusive and are not listed. The list is a sample of the results. A number with no mark means an inactive call. The call rests on the fitted dose curve; in most records, active means well fitted inhibition curve with a large enough effect; inconclusive means small, poorly fitted or top-dose-only effect; inactive means flat fitted curve, though single readings scatter.
# Assay: qHTS for Inhibitors of human tyrosyl-DNA phosphodiesterase 1 (TDP1): qHTS in cells in absence of CPT; further: nearly all actives have a fitted effect of over 55% in size
# Conditions: DT40 Tdp1-/- hTDP1 cells, no CPT, ATP luminescence, 48 h; activity change, negative = growth inhibition: at 46.2 µM (top of the series)
# Outline: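 No-CPT arm: Tdp1-/-;hTDP1 DT40 cells (400/well) plus compounds, incubated ≥48 hr at 37 °C. Readout CellTiter-Glo luminescence.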
# On the % scale 0 is the no-effect control and ±100 the full control effect; potency means the concentration at half of the fitted maximal effect.
Structure (SMILES),"activity change, negative = growth inhibition [%]",Potency
Cc1ccc(S(=O)(=O)N(C)c2ccc(OCC(=O)OCc3ccc(C#N)cc3)cc2)cc1,-1.54,–
CN(c1ccc(C(=O)NCc2ccccn2)cc1)S(C)(=O)=O,1.99,–
CC(C)CC(CO)N1CCN(C(=O)c2ccc(Cl)cc2Cl)CCC1=O (stereo unspecified),-11.6,–
O=S1(=O)CCC(NC(=S)SCc2ccccc2Br)C1 (stereo unspecified),–,18.4 µM (active)
O=c1c2ccccc2ncn1CCc1ccncc1,1.84,–
Cc1cc(C(=O)OC(C)C(=O)NC2CCCCC2C)c(C)o1 (stereo unspecified),-4.96,–
O=C(CSc1nnc(-c2ccco2)o1)NCC(=O)c1ccccc1,-11.8,–
CN1CCN(NC(=O)c2ccc(S(=O)(=O)N3CCCCCC3)cc2)CC1,-18.3,–
O=C(NC1=NCCS1)c1ccc(Cl)s1,3.11,–
Cc1cc(C)c(NC(=O)Cn2c(SCC(=O)NCc3ccccc3)nc3ccccc32)c(C)c1,–,18.4 µM (active)
Cc1ccccc1NC(=O)Cc1nc(COC(=O)c2ccc(C(F)(F)F)cc2)cs1,-18.3,–
CCC(O)C1CCN(Cc2cn(-c3ccc(OC)cc3)nc2-c2cccc(F)c2)CC1 (stereo unspecified),–,20.6 µM (active)
COc1ccc(N2CCN(C(=O)c3ccc(N4CCCCS4(=O)=O)cc3)CC2)cc1,-14.6,–
Cc1onc(C(=O)NN)c1C(=O)N1CCN(C(c2ccccc2)c2ccccc2)CC1,-18.3,–
CN(C)c1ccc(CNC23CN4CN(CN(C4)C2)C3)cc1,–,18.4 µM (active)
CN(C)S(=O)(=O)c1ccc(C(=O)NCC(C)(C)N2CCOCC2)cc1,-1.91,–
Cc1ccc(-c2ccc(C3=CC(=O)CC(C)(C)C3=O)cc2)cc1,-100,–
CCOc1n[nH]c(-c2ccccc2)n1,15.3,–
COc1ccc(C2(CNC(=O)Cc3ccc(OC)c(OC)c3)CCCC2)cc1,–,20.6 µM (active)
COc1ccc2c(c1OC)C(=O)N(c1ncn[nH]1)C2,-0.222,–
COC(=O)C1=C(C)N(c2ccc(C)cc2)/C(=C/c2ccc(O)cc2)C1=O,–,20.6 µM (active)
CC(Oc1ccc2ccccc2c1)C(=O)NNC(=S)NC(=O)c1ccco1 (stereo unspecified),–,16.4 µM (active)
CC(O)c1nc2c(c(=O)n(C)c(=O)n2C)n1C (stereo unspecified),1.38,–
O=C(O)c1ccc(NC(=O)c2cn(-c3ccccc3)nc2-c2ccc(Cl)cc2)cc1,–,16.4 µM (active)

Structure (SMILES),"activity change, negative = growth inhibition [%]",Potency
O=C(COc1ccc(Cl)cc1)N1CCN(c2cccc(C(F)(F)F)c2)CC1,–,20.6 µM (active)
CCCCNC(=O)c1nc(C2CCN(S(=O)(=O)c3ccc(F)c(F)c3)CC2)oc1-c1cccc(C(F)(F)F)c1,2.36,–
CCn1c2ccccc2c2nnc(SCC(=O)O)nc21,-19.8,–
CSCCC1NC2(C(=O)Nc3ccc(Cl)cc32)[C@@H]2C(=O)N(C3CCCC3)C(=O)[C@H]12 (stereo partly specified),–,20.6 µM (active)
C#CCOCCOCCOCCNc1nc(N2CCN(C(=O)[C@H](Cc3ccc(O)cc3)n3cc(C(N)CC(C)C)nn3)CC2)nc(N2CCN(C(=O)[C@H](CCC(=O)O)n3cc(C(N)[C@H](C)CC)nn3)CC2)n1 (stereo partly specified),-3.33,–
Cc1cc(Cl)nc(NC(=O)Nc2cccc(Cl)c2)n1,-24.8,–
Cc1ccccc1Nc1nnc(SCC(=O)c2cc3ccccc3o2)s1,-103,–
CCCCn1c(N)c(N(CCOC)C(=O)c2cccc(OCc3ccccc3)c2)c(=O)[nH]c1=O,1.24,–
COc1ccc(-c2csc(Nc3ccc(O)cc3)n2)cc1,–,6.51 µM (active)
CCOC(=O)c1ccc(NC(=O)Cn2nnc(-c3ccc(C)cc3)n2)cc1,-24,–
Cc1cccc2cc(CN(Cc3cccs3)C(c3nnnn3C3CCCC3)C(C)C)c(=O)[nH]c12 (stereo unspecified),-20.3,–
O=C(OCc1nc2ccccc2[nH]1)C1CCCCC1,-25.3,–
Cc1ccc(N(CC(=O)NC2CCCCC2)C(=O)CCCC(=O)Nc2ccccn2)c(C)c1,-18.2,–
CCOC(=O)N/N=C1\CC(C)S(=O)(=O)c2ccc(Cl)cc21 (stereo unspecified),-29.5,–
COC(=O)c1c(-c2ccsc2)oc2ccc(-c3cc(OC)c(OC)c(OC)c3)cc12,–,16.4 µM (active)
COc1ccc(NC(=O)N2CCCC(c3nc(-c4ccc(F)cc4)no3)C2)cc1 (stereo unspecified),-18.8,–
CCOC(=O)c1c(C)c(C(=O)NCCc2ccc(S(N)(=O)=O)cc2)c(C)n1CC,-20.4,–
Cc1ccc(OCCOCCOc2ccc(Br)cc2/C=N\NC(=O)c2ccncc2)cc1,–,18.4 µM (active)
O=C(O)CC(SCC(=O)Nc1ccc(Br)cc1)C(=O)O (stereo unspecified),-10.5,–
C[C@@H]1CN([C@H](C)CO)C(=O)CCCn2nncc2CO[C@@H]1CN(C)C(=O)OCc1ccccc1,-13.2,–
Cc1cc(-c2ccc(S(=O)(=O)N3CCN(c4cccc(C(F)(F)F)c4)CC3)s2)on1,-7.52,–
Cc1nn(CCCC(=O)NCc2ccccc2Cl)c(=O)c2nccn12,-16.9,–
CC(=O)NC1(c2cccc(F)c2)CCN(CC(=O)NC(C)C)CC1,-3.98,–
CCn1c(SCc2ccccc2)nc2c(c1=O)SCC2,-23.3,–

Structure (SMILES),"activity change, negative = growth inhibition [%]",Potency
O=C1CN(C(=O)CN2C(=O)NC3(CCCCC3)C2=O)c2ccccc2N1,-1.46,–
CC(C)NC(=O)COCc1cc(-c2ccc3c(c2)OCO3)on1,-26.5,–
COCCNC(=O)CN(C(=O)CCC(=O)Nc1cc(C)on1)c1ccc(C)cc1C,-22.6,–
Cc1ccc(-c2ccc(CCC(=O)O)n2-c2ccc(C(N)=O)cc2)cc1,-15.2,–
Cc1nnc(C)n1/N=C/c1ccc(C(C)C)cc1,-3.59,–
CCCCn1c(SCC(=O)NCCc2ccc(OC)c(OC)c2)nc2c1c(=O)n(C)c(=O)n2C,-17.6,–
FC(F)(F)C1CCCN(c2nsc3ccccc23)C1 (stereo unspecified),–,2.59 µM (active)
COc1cc(C(=O)N[C@@H](C)C(=O)NCc2ccco2)cc(OC)c1OC,-2.61,–
CCN(CC(=O)Nc1ccc(NC(C)=O)cc1)C(=O)C1CC(=O)N(c2ccc3c(c2)OCCO3)C1 (stereo unspecified),-28.8,–
O=C(CSc1ncn[nH]1)N/N=C/c1ccc(F)cc1,-2.04,–
COc1ccc(N2CCN(C(=O)CNS(=O)(=O)c3ccc(C)c(C)c3)CC2)cc1,-16.1,–
CCc1c(C)[nH]c(=S)c(C#N)c1C,-9.03,–
Cc1cccc(NC(=O)NC2(C)CCS(=O)(=O)C2)c1 (stereo unspecified),22.1,–
CCc1noc(C)c1C(=O)OCC(=O)c1ccc(NC(=O)CC(C)C)cc1,–,25.9 µM (active)
O=C1c2cccc3cccc(c23)C(=O)N1c1cccc(O)c1,-6.3,–
COc1ccc(C2COC(=O)C2=N)c(NC(=O)c2ccccc2)c1 (stereo unspecified),-28.1,–
COc1ccc(NC(=O)N2CCCn3nc(C)cc32)cc1OC,-3.6,–
COc1cc(OC)c(NC(=O)c2nc(-c3ccncc3)no2)cc1Cl,-5.54,–
CCc1ccc(C(=O)OCC(=O)NCC(F)(F)F)cc1,0.093,–
COCC1CCCCN1C(=O)c1cc(COc2ccc(C)c(C)c2)on1 (stereo unspecified),–,20.6 µM (active)
CCCC(=O)Nc1c(O)c2ccccc2[nH]c1=O,-2.3,–
COc1ccc(-c2cn[nH]c2-c2ccc(OC)cc2)cc1,-22.1,–
Cc1c(NC(=O)C(=O)N/N=C/c2cccs2)c(=O)n(-c2ccccc2)n1C,-8.59,–
